The source of these data is PubChem BioAssay (NCI).

This is part of a sample that, as a whole, favours compounds with a hit. Of some 83,000 tested, about 20% had one in any assay.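 The test compound was applied at a single concentration to cells in 96-well plates for 48 hours, and percent growth was recorded.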 Unmarked numbers belong to inactive results. The source made the active and inactive calls. The calls were made as follows: active = growth percent below 10; inactive = the rest.

Among the test systems are SR leukemia; RPMI-8226 leukemia; OVCAR-8 ovarian; OVCAR-5 ovarian; OVCAR-4 ovarian; SK-OV-3 ovarian; IGROV1 ovarian; OVCAR-3 ovarian; HS 578T breast; NCI/ADR-RES ovarian; T-47D breast; BT-549 breast; MDA-MB-435 melanoma; SW-620 colon; MCF7 breast; HCT-116 colon; HCC-2998 colon; KM12 colon; MDA-MB-468 breast.
Assay in all cases: NCI-60 one-dose screen, 48 h (100 = growth as untreated, 0 = no growth, -100 = all killed)
What all share (conditions): 10 µM unless noted

Take `Cc1cc2nc3c4ccccc4n(CCCN(C)C)c3nc2cc1C`: the growth is 3.07% (active) with SR leukemia; -26.1% (active) in the assay with RPMI-8226 leukemia; 6.13% (active) in the assay on OVCAR-8 ovarian; 9.07% (active) in the assay on OVCAR-5 ovarian; -23.4% (active) in the assay on OVCAR-4 ovarian; 8.14% (active) with SK-OV-3 ovarian. Further, the growth in the assay on IGROV1 ovarian is -10.5% (active); in the assay on OVCAR-3 ovarian, -14.2% (active); in the assay on HS 578T breast, -10.7% (active); with NCI/ADR-RES ovarian it was 1.96% (active); with T-47D breast it was -10.7% (active); with BT-549 breast, -78.2% (active). For the same molecule, the growth in the assay with MDA-MB-435 melanoma is -93% (active); in the assay on SW-620 colon it was -16.3% (active); in the assay with MCF7 breast, -30% (active); in the assay on HCT-116 colon, 3.73% (active); in the assay with HCC-2998 colon it was -81.4% (active); in the assay with KM12 colon it was -8.99% (active). Further, the growth in the assay with MDA-MB-468 breast is -56.9% (active).

For `CC(=O)Nc1ccc(-c2nc3cc(-c4ccc(O)cc4)ccc3n2C)cc1`, the growth is 23.1% with SR leukemia; 41.3% in the assay with RPMI-8226 leukemia; 54.8% in the assay with OVCAR-8 ovarian; 74.2% with OVCAR-5 ovarian; 54.5% in the assay with OVCAR-4 ovarian; 94.5% with SK-OV-3 ovarian. The growth in the assay with IGROV1 ovarian was 34.8%; in the assay with OVCAR-3 ovarian, 49%; in the assay on HS 578T breast, 66.1%; in the assay on NCI/ADR-RES ovarian it was 55.3%; in the assay on T-47D breast, 50.8%; in the assay with BT-549 breast it was 65.6%. In addition, the growth in the assay with MDA-MB-435 melanoma was 50.2%; in the assay on SW-620 colon it was 66%; with MCF7 breast, 24.7%; with HCT-116 colon, 29%; with HCC-2998 colon it was 58.9%; with KM12 colon, 57.8%. For the same molecule, the growth in the assay on MDA-MB-468 breast was 58.3%.

With `COc1ccc2c(c1)c(-c1cc(N)n3nc(-c4cn(C)c5ccccc45)cc3n1)cn2C`, the growth with SR leukemia was 6.15% (active); in the assay on RPMI-8226 leukemia, -14.5% (active); in the assay on OVCAR-8 ovarian it was -94.4% (active); in the assay with OVCAR-5 ovarian it was -38.8% (active); with OVCAR-4 ovarian, -64.2% (active); with SK-OV-3 ovarian it was -79.5% (active). Also, the growth in the assay on IGROV1 ovarian is -40.3% (active); in the assay with OVCAR-3 ovarian it was -67.4% (active); in the assay on HS 578T breast, -20.7% (active); in the assay with NCI/ADR-RES ovarian, -17.1% (active); with T-47D breast it was -57.4% (active); in the assay on BT-549 breast, -22.4% (active). Moreover, the growth is -75.6% (active) with MDA-MB-435 melanoma; -58.5% (active) in the assay on SW-620 colon; -60.6% (active) in the assay with MCF7 breast; -88.6% (active) with HCT-116 colon; -82% (active) in the assay with HCC-2998 colon; -60.6% (active) in the assay on KM12 colon. For the same molecule, the growth with MDA-MB-468 breast is -34.6% (active).

In the case of `O=C1NC(=O)c2c1c1c3cc(Br)ccc3[nH]c1c1oc3ccc(F)cc3c21`, the growth in the assay on SR leukemia is 4.79% (active); in the assay with RPMI-8226 leukemia, 14.8%; in the assay on OVCAR-8 ovarian, -44.7% (active); with OVCAR-5 ovarian, 51.7%; in the assay on OVCAR-4 ovarian it was -88% (active); in the assay with SK-OV-3 ovarian, -5.1% (active). In addition, the growth in the assay with IGROV1 ovarian was -46.9% (active); in the assay with OVCAR-3 ovarian, -33.3% (active); in the assay with HS 578T breast, -34.9% (active); in the assay with NCI/ADR-RES ovarian it was 10%; in the assay with T-47D breast, -20.1% (active); in the assay on BT-549 breast, 15.1%. In addition, the growth was 33.7% with MDA-MB-435 melanoma; 3.59% (active) with SW-620 colon; -47.5% (active) in the assay with MCF7 breast; 0.579% (active) in the assay with HCT-116 colon; -9.47% (active) in the assay with HCC-2998 colon; 15.1% in the assay with KM12 colon. Besides, the growth with MDA-MB-468 breast is -51.8% (active).

Regarding `CC(=O)OC[C@@]1(C)C2CC[C@]3(C)C(CC=C4C5CC(C)(C)CC[C@]5(C(=O)Nc5ccc(F)cc5)CC[C@]43C)[C@@]2(C)C[C@@H](OC(C)=O)[C@@H]1OC(C)=O` (stereo partly drawn), the growth in the assay with SR leukemia is 27.8%; in the assay with RPMI-8226 leukemia, 13.5%; in the assay on OVCAR-8 ovarian it was 36.4%; in the assay on OVCAR-5 ovarian it was 78.7%; in the assay with OVCAR-4 ovarian, 30.3%; with SK-OV-3 ovarian, 45.1%. Further, the growth was 51.9% with IGROV1 ovarian; 42% in the assay with OVCAR-3 ovarian; 85.3% in the assay on HS 578T breast; 40.6% with NCI/ADR-RES ovarian; 30.7% in the assay with T-47D breast; 41.7% in the assay on BT-549 breast. In addition, the growth was 44.2% in the assay on MDA-MB-435 melanoma; 36.8% in the assay with SW-620 colon; 27.3% with MCF7 breast; 22.9% with HCT-116 colon; 48.6% in the assay with HCC-2998 colon; 44.6% in the assay with KM12 colon. In the assay on MDA-MB-468 breast, the growth is 5.58% (active).

As to `C=CC(=O)Nc1ccc(C)c(Oc2ccc(Cl)cc2)c1`, the growth is 24.3% in the assay with SR leukemia; 23.8% in the assay with RPMI-8226 leukemia; 38.5% in the assay with OVCAR-8 ovarian; 64.8% with OVCAR-5 ovarian; 56.2% in the assay with OVCAR-4 ovarian; 77.4% in the assay with SK-OV-3 ovarian. Besides, the growth in the assay on IGROV1 ovarian was 46.4%; with OVCAR-3 ovarian it was 36.6%; in the assay with HS 578T breast, 51.8%; in the assay on NCI/ADR-RES ovarian, 37.3%; in the assay on T-47D breast, 41.8%; in the assay with BT-549 breast, 22.8%. Moreover, the growth in the assay on MDA-MB-435 melanoma was 43.9%; in the assay on SW-620 colon, 43.8%; in the assay with MCF7 breast it was 36.8%; in the assay with HCT-116 colon, 52.1%; in the assay with HCC-2998 colon it was 58.4%; in the assay on KM12 colon, 47.2%. Also, the growth in the assay with MDA-MB-468 breast is 10.2%.

As to `O=C(CN1C(=O)/C(=C/c2ccccc2Cl)SC1=S)N1CCOCC1`, the growth in the assay on SR leukemia was 34.3%; in the assay on RPMI-8226 leukemia it was 58.8%; with OVCAR-8 ovarian, 97.1%; in the assay on OVCAR-5 ovarian, 98.3%; in the assay on OVCAR-4 ovarian, 78.2%; in the assay on SK-OV-3 ovarian it was 124%. Also, the growth was 107% in the assay on IGROV1 ovarian; 77.1% with OVCAR-3 ovarian; 106% in the assay on HS 578T breast; 95.5% in the assay with NCI/ADR-RES ovarian; 70.9% in the assay with T-47D breast; 119% with BT-549 breast. Besides, the growth with MDA-MB-435 melanoma is 91.3%; with SW-620 colon, 38.6%; in the assay with MCF7 breast, 49.6%; with HCT-116 colon, 61.1%; in the assay with HCC-2998 colon it was 124%; with KM12 colon, 101%. In addition, the growth with MDA-MB-468 breast is -2.81% (active).
